# In the supplement of paper PMC3334620:
# The full ranking holds about 33,000 sequences; the median of “E-score (-0.5 to 0.5)” is about -0.056, and the highest 2% start at about 0.38. What follows is part of a selection rich in the highest values, with near analogues and random picks from the rest.
# Molecular target: Stb4 (UniProt P50104)
# Experiment: PBM E-score (8-mer binding enrichment) (E-score (-0.5 to 0.5)); higher = stronger / more preferred TF binding
# Conditions: protein concentration: 200 nM; construct: GST-DNA-binding domain
# In short: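 Full-length yeast transcription factors or their DNA-binding domains, GST-tagged and expressed with PURExpress, were applied at about 100-200 nM to universal all-10-mer Agilent arrays. These arrays had been made double-stranded by primer extension on fresh or once-stripped slides. Detection used fluorescent anti-GST, normalisation used masliner, and E-scores for ungapped eight-base words pooled with reverse complements came from the Universal PBM Analysis Suite.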
# Chain of UniProt P50104 (P50104 whole entry): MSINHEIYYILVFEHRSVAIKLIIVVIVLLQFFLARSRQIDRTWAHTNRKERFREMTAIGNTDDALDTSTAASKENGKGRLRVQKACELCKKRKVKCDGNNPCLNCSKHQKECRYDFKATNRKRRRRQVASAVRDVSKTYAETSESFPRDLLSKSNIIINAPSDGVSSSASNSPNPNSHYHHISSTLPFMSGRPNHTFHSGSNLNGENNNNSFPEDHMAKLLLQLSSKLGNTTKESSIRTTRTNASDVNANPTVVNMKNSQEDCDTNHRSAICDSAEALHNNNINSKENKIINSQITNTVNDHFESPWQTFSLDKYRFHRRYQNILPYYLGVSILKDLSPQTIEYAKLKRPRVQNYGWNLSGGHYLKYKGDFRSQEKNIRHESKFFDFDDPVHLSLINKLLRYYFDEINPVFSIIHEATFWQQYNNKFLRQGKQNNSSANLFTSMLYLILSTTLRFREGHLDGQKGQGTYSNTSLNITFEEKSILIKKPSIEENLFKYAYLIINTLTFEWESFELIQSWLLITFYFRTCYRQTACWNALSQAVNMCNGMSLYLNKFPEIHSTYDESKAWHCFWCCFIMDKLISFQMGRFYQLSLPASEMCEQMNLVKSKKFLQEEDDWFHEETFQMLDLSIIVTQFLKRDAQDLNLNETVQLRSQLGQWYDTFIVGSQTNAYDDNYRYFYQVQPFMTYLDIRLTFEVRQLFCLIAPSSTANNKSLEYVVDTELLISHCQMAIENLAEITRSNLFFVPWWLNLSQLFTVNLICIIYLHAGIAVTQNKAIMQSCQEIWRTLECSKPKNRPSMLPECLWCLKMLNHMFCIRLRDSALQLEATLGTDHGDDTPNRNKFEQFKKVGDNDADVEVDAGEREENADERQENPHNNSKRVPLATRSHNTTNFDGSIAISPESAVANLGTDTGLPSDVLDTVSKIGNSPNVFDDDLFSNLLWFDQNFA
row,Sequence,PBM E-score
1,TCCAAAAA,0.0234
2,CAGAGCCG,0.237
3,ATCGGTAC,0.329
4,GCCGACTA,0.166
5,CTCCCGAG,0.445
6,AACACCGG,0.248
7,CGATCATC,0.0839
8,TAGCGACA,-0.154
9,GGCCGGAA,0.371
10,CCGAGTCA,0.381
11,GAACCGAC,0.286
12,GCGGCCGA,0.217
13,CGCGAACC,0.166
14,ACGAAGTC,-0.264
15,CCGGAAGC,0.395
16,CTCTCGCA,-0.148
17,GCACCCGC,0.285
18,AACGACTA,-0.151
19,ATCGGAGA,0.272
20,ATTTCCTG,-0.0528
21,CTGATCCA,-0.0972
22,CCGACTAA,0.29
23,AGGGCTCA,-0.326
24,GGCGTCAC,-0.0997
25,TCGCGGAA,0.315

row,Sequence,PBM E-score
1,CTCCCCGA,0.282
2,CAGAGGGC,-0.151
3,AGCCGAAG,0.391
4,AGGTTGCG,-0.269
5,GCGCGGAA,0.338
6,TTGCGAAA,0.116
7,AACTCCGT,0.206
8,TCGAGGCA,-0.187
9,CCAGCCGA,0.322
10,GAATCCGC,0.206
11,CCGAATCG,0.405
12,ATTCCGTC,0.285
13,ACTGGTAG,-0.226
14,GGGAAGGA,0.0823
15,ACCCGGAA,0.433
16,TCGGTTAA,0.44
17,ACTTTCGG,0.416
18,CCCGAGCG,0.43
19,GTCAGGCA,-0.118
20,GGCCGAAC,0.313
21,CAGCCAAA,-0.0614
22,ACATCCAG,-0.261
23,CGTCTTGC,0.125
24,TCTCGGCA,0.446
25,ATCTATAC,0.0424

row,Sequence,PBM E-score
1,CGAGCAGC,0.15
2,CGGTCCCC,0.141
3,CACCCGGG,0.323
4,ACTTCGGG,0.407
5,TCGGATAA,0.487
6,ATTATCCA,-0.0958
7,AACTTCTC,0.0267
8,ATGCCGTG,0.00847
9,GTCGAAAC,-0.0645
10,CAGAGATA,-0.182
11,AGATAGTG,-0.0913
12,ACTACTTG,-0.195
13,GTAACCGA,0.386
14,ATCGGATA,0.467
15,TGCCGAAA,0.444
16,CCGCCGAC,0.217
17,CACCTGCG,-0.018
18,ACTTTCCC,0.121
19,ACTTTCCT,-0.22
20,AAATGCGC,-0.041
21,TCTAAAAA,0.0389
22,GCCCGACA,0.187
23,AACGAGGT,-0.293
24,AGATTTAG,-0.0774
25,CTCAAGGC,0.065

row,Sequence,PBM E-score
1,CGTTGAGC,-0.0224
2,AATGAGAA,-0.0737
3,AGCGGAAC,0.316
4,CTCGGAAA,0.479
5,CCCTGCTA,-0.236
6,CATCCGAC,0.455
7,CCACTTGA,-0.0304
8,CAGAGGCG,-0.0504
9,TAGTCGCA,-0.0285
10,GGCGAACC,-0.0255
11,TCCAGTCA,-0.0411
12,GAGCCCAA,-0.16
13,AAAAACCT,0.0896
14,CGAGCCGA,0.399
15,CACACCCG,0.3
16,TCGGGAGA,0.391
17,CAATGCGG,0.0433
18,ATTAGCCG,0.4
19,CCGACCTA,0.296
20,AGATCGAT,-0.16
21,CGGATCCG,0.462
22,GAGAAGAA,0.0753
23,ACGAAGGC,-0.0627
24,CTCCGAAA,0.357
25,ACGGAAGC,0.337

row,Sequence,PBM E-score
1,CAATCGTC,-0.187
2,CATATGAC,-0.132
3,CTCTCGAA,-0.356
4,GACTCGCA,-0.0572
5,CTCGGATA,0.49
6,GTCGGCAA,0.368
7,AATTAAAT,-0.0575
8,AGGATCGA,0.00545
9,CCGGCCCG,0.392
10,CAGTCCCC,-0.362
11,ACTGGTGA,-0.226
12,GCGGAACA,0.335
13,CGCGAGCG,-0.016
14,ATGTTCGA,-0.112
15,AGCCGAGA,0.436
16,CGGGCCCG,0.419
17,AGGCTCGC,-0.00633
18,CACCATGG,-0.29
19,AACACCCG,0.4
20,CCGAGTAG,0.391
21,ACGCAAAT,-0.00753
22,GAGAGACC,-0.122
23,ATATTCGA,0.0718
24,ATACGAGC,-0.141
25,CTCCCAAG,-0.114

row,Sequence,PBM E-score
1,ACTCCAAC,-0.11
2,GACCCGAC,0.384
3,ACCTCGAA,-0.105
4,CACGTGTA,-0.0718
5,ACATCAAA,-0.0159
6,ACTATCGG,0.236
7,GCCGACCA,0.207
8,GATCCAAC,0.104
9,ATACCGAC,0.167
10,GATCACCA,-0.056
11,ATCGGACC,0.308
12,GTTTCCGA,0.466
13,AAACTCGC,-0.0551
14,CCGAGTAA,0.345
15,GTCTCGGA,0.442
16,AAAAGAGC,-0.189
17,CCGAACTC,0.374
18,CATCCGAG,0.481
19,GGTTGGTA,1e-05
20,AGGATCCG,0.395
21,AAGTCGGA,0.372
22,GCGGGTAA,0.325
23,ATCCCGAA,0.432
24,CATGCCAA,-0.257
25,CCTTGATA,-0.351

row,Sequence,PBM E-score
1,ATATTCGC,-0.034
2,CTTGCCGA,0.396
3,AACGTCGC,-0.129
4,GAATCCTA,0.00817
5,CTACCCAA,-0.209
6,CCGAATCC,0.427
7,CAACCCGA,0.33
8,ACGGATAC,0.407
9,ATGCGGGG,0.0133
10,CTCAAACC,-0.0373
11,ACTCGAGG,-0.152
12,GTTTCGAA,-0.145
13,GATTGAGA,-0.0336
14,AGTGATTG,-0.0135
15,CGAGTAAC,0.166
16,ACGGCAAA,0.243
17,ATTTATGG,-0.152
18,ATATCGGG,0.306
19,GTCCGGAA,0.373
20,AACACCCC,0.0426
21,GAGATCTA,-0.103
22,GTCCCGCA,0.213
23,GTCAGACA,-0.0277
24,CCAGACGG,-0.0564
25,CGCTTCCC,0.188

row,Sequence,PBM E-score
1,CCAGCGCC,-0.0109
2,CCCCCGAA,0.297
3,CTCGGAGC,0.395
4,CATTTGTA,-0.106
5,ACCGAAAC,0.372
6,GACCTGTA,-0.0511
7,CCGGAATA,0.347
8,AGAAGGGG,-0.169
9,TCCGGGAA,0.388
10,AACTAACT,0.0909
11,ATGTAAAG,-0.162
12,AGGGTAAA,0.0281
13,TCCAGTAA,-0.176
14,GAGTACCC,0.0867
15,CACTCGGG,0.371
16,ATGCAAAT,-0.115
17,ATACCCGG,0.391
18,AGTGCGAC,0.0915
19,ACCCAGCG,-0.0996
20,ATCGGCAC,0.34
21,CCCTATAC,-0.154
22,ATTCCCGG,0.372
23,AGGGCCAT,-0.253
24,CACCCAGC,0.0106
25,ATACCTCC,-0.0529

row,Sequence,PBM E-score
1,CCGAGCTA,0.424
2,ATTTCCGC,0.307
3,AGTTCGCA,-0.158
4,GCTCGGAA,0.482
5,ACCGAAAG,0.231
6,CGGGTAAC,0.393
7,AATACCCT,0.0669
8,CTGACGCA,-0.298
9,TCACATCA,-0.0958
10,CAGTTCGA,-0.262
11,GGGTCCGA,0.344
12,AGTTCATC,-0.107
13,GCGGGTCA,0.0978
14,ACGAGCAA,-0.0941
15,ATCCGGGA,0.368
16,TCGGGAAA,0.443
17,CGGTCTGC,-0.0321
18,CACGAGGA,-0.11
19,TAACTTCA,-0.143
20,ATCTATGA,-0.0937
21,AGGGTATC,-0.0302
22,CCACGGGA,0.223
23,CAGGATAG,-0.0723
24,AGGACCCC,-0.0529
25,CTTTGAGC,-0.151

row,Sequence,PBM E-score
1,GAAGCCGC,0.193
2,GCGCATTA,0.00939
3,CCGGAAGA,0.389
4,CGGGTATC,0.404
5,CATCGGAC,0.259
6,CTTCGGTA,0.383
7,GACGAAGC,-0.142
8,ATCCGATC,0.428
9,CGCCGAAG,0.372
10,TACACTGA,-0.0306
11,AATCGAAT,0.00368
12,TATCCAAA,-0.184
13,ACTCATTG,-0.0916
14,AAGGACTC,0.127
15,GCTGACGA,-0.346
16,ACCTACGA,-0.199
17,TAGCCAAA,0.0424
18,GCACCCCA,-0.0865
19,CCGAAACA,0.364
20,AGATCCCG,0.407
21,TGGATCAA,-0.243
22,CACCGAGG,0.308
23,CCCTGACC,0.0155
24,GTAGCCAA,-0.025
25,AATGAAAG,-0.0359

row,Sequence,PBM E-score
1,GATTCGCC,-0.0248
2,GATCCAAA,-0.0151
3,ACTGCCGA,0.407
4,ACTTCCGC,0.379
5,CGGACCCG,0.346
6,CCGATCCA,0.238
7,ACAAACCC,0.0864
8,CAGAAAGC,-0.131
9,TCCGCCAA,0.233
10,CAGTTCGC,-0.194
11,GGTCCGGA,0.34
12,CATCGGAA,0.435
13,CCTTGGAG,-0.196
14,GCGAATCC,-0.0095
15,CTGACTGA,-0.239
16,TCTCGTAA,0.00218
17,CGTCCGGA,0.3
18,CCCGCCAG,0.0645
19,GTTGCCCA,-0.0723
20,CCGAGCCC,0.444
21,CTCCGATA,0.275
22,GGTTCCGA,0.468
23,CCGAAGTC,0.417
24,GTCTCGAA,-0.255
25,CGTCGGAG,0.275

row,Sequence,PBM E-score
1,GCAGGCCC,-0.0954
2,GCCCTGCC,0.0895
3,TCACCCGA,0.407
4,GAACGTCA,-0.175
5,GTGGGAAC,-0.102
6,ATAACGCA,-0.0729
7,GACGCGAC,-0.068
8,CAAGCGAG,0.0404
9,AGTTCCAG,-0.136
10,ATTAACCA,-0.136
11,CTAGATAC,0.0146
12,GTCGCTCA,-0.129
13,ATATCGGA,0.383
14,GCTATAGC,-0.096
15,CCCGAGGG,0.404
16,ATTATCCC,0.0679
17,GATGCCAC,-0.0531
18,CGATTATC,0.15
19,AATCTTGC,-0.0133
20,GAACCGAA,0.397
21,CACGGGTA,0.333
22,GCTCGGAC,0.391
23,CAGGTGGA,-0.236
24,AGCATTCA,-0.0667
25,ATGATCCC,0.157

row,Sequence,PBM E-score
1,AATGCCGA,0.415
2,ATCGGCTC,0.279
3,GTCGGCGA,0.126
4,CCGAGCTC,0.435
5,AGATCGGG,0.28
6,CGGAATTC,0.322
7,CGTGCCCA,0.00213
8,CTCGGGTA,0.478
9,TTCGGCAA,0.454
10,GCTCAGAC,-0.19
11,CTTACCGC,0.119
12,GACTAGCA,-0.114
13,ATGCTGAG,-0.229
14,GCGGAAGC,0.336
15,ATGCGGAG,0.0793
16,AACTCGGA,0.426
17,ACACCAAT,0.00344
18,ACGAGACG,0.0568
19,CCTTCGGC,0.335
20,GTTTGCAA,-0.113
21,GTACCGAA,0.358
22,ACGCTCGA,-0.198
23,CCCGAGAA,0.44
24,CGAGAAGA,0.0362
25,GACGTTGC,-0.00479

row,Sequence,PBM E-score
1,ATCGGGTC,0.325
2,CTAAAATC,-0.12
3,ACACCCGA,0.445
4,CACTCTTC,-0.0762
5,ACATAATA,-0.153
6,AGTGTGAT,-0.0318
7,CAAAATTC,0.165
8,AACATTCA,-0.00804
9,GGACCCGA,0.386
10,AGGCCCGA,0.233
11,CGCTAGAA,-0.154
12,GTAGCCTA,-0.382
13,AAATCCGA,0.396
14,GGGAATCA,0.0543
15,AGTGACAT,-0.243
16,CTAGCCGC,0.21
17,ACTGATAC,0.0597
18,CATCACCC,0.123
19,AATTCGGC,0.357
